Screens deposited in PubChem by National Center for Advancing Translational Sciences (NCATS).
KCNH2 WT inh: KCNH2 (human, wildtype) channel inhibition; U2OS, BacMam KCNH2, thallium flux FluxOr; hits give low values; activity change, % at 1.84 µM; 340,000 tested, 0.37% active; Q12809;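 active means maximum activity change below -70%; inconclusive means maximum activity change between -70% and -50%; inactive means maximum activity change above -50%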
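U2OS cells transduced with wild-type KCNH2 virus are loaded with FluxOr dye for 45 min, and thallium flux is measured in kinetic reads before and after stimulation buffer. Rate constants are normalized to DMSO controls.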
Giardia killer: kills Giardia lamblia; Giardia lamblia trophozoite viability; activity change, % at 7.66 µM, hits read low; AID 540267; 340,000 tested, 0.15% active; in the data active means activity change below about -80%; inconclusive means between about -30% and that limit;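 further: parasites exposed to compound for two days anaerobically before the ATP read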
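Killing of trophozoites was scored by loss of ATP luminescence after a 48 hrs anaerobic exposure to compounds at 37 deg C, using 100 cells per well.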
USP1 inh: inhibitors of human USP1/UAF1 deubiquitinase | O94782 | recombinant USP1/UAF1, Ub-Rhodamine cleavage fluorescence | Potency, µM (doses to about 57.1 µM), without a hit: at the highest dose activity change, negative = inhibition, usual class: inhibitors | 390,000 tested, 0.23% active | AID 743255; active means well fitted inhibition curve with a large enough effect; inconclusive means small, poorly fitted or top-dose-only effect; inactive means no such curve, though single readings can be large or run the other way; further: potency means the concentration at half of the fitted maximal effect; nearly all actives have a fitted effect of over 60% in size
Target sequence (O94782 whole entry, looked up): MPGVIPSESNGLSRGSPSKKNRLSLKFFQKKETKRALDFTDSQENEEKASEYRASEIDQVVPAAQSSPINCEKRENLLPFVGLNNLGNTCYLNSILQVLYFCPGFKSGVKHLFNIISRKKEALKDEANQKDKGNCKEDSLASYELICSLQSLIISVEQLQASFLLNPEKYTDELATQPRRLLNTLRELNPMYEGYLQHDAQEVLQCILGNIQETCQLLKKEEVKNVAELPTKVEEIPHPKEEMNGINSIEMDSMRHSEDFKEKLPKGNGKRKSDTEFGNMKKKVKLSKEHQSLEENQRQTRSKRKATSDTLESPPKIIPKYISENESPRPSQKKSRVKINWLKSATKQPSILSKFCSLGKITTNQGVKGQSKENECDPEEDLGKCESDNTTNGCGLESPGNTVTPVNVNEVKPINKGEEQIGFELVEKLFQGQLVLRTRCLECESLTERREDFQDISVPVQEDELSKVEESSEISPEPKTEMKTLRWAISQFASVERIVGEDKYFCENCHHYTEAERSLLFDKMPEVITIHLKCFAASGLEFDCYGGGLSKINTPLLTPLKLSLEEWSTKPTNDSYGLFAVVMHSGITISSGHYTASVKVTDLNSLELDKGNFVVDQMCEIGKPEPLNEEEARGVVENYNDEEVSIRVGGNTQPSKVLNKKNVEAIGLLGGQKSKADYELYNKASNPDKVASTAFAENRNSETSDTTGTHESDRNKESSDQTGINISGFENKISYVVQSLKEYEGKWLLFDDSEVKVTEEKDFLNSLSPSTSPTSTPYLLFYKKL
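USP1/UAF1 complex at 1 nM was preincubated with compound for 15 min at room temperature, then Ub-Rho substrate (150nM final) was added. Fluorescence (480/540 nm) was read kinetically, 6 reads every 60 seconds.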
Coupling enz: counter-screen for Giardia aldolase inhibitors: coupling enzyme system | coupling enzyme system counterscreen, AmpLite Red fluorescence | activity change, negative = inhibition, % at 58.2 µM, hits read low | 290,000 tested, 0.67% active | AID 2472; in the data active means activity change below about -30%
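Counterscreen of the coupled detection system alone, without aldolase: glyceraldehyde-3-phosphate coupling enzymes plus AmpLite Red readout. Compounds at 57.5 uM final, 10 min RT preincubation, 20 min RT reaction, fluorescence 525/598 nm.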
KCNH2 3.1 block: inhibitors of human KCNH2 3.1 potassium channel isoform. U2OS KCNH2 3.1, thallium flux FluxOr; hits give low values. activity change, % (tested at about 1.8 µM). 340,000 tested, 0.95% active;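 active means maximum activity change below -70%; inconclusive means maximum activity change from -70% to -50%; inactive means maximum activity change above -50%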;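 further: thallium influx rate constant from kinetic fluorescence after stimulation buffer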
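Thallium flux via FluxOr fluorescence (Red40 quencher, 45 min loading) in U2OS cells virally expressing the KCNH2 3.1 isoform (1.77 x 10^8 /mL virus, overnight at 37 C). Rate constants from 2-min kinetic reads post-stimulation, normalised to positive and negative controls.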
Starred values were filed as active, the others as inactive; ? = inconclusive; nt = not tested or not shown; ! = not confirmed by another sample. Only some compounds are listed: those with a hit (about 1.7% of all), similar ones and a draw of the others. On the % scale 0 is the no-effect control and ±100 the full control effect.

SMILES	KCNH2 WT inh	Giardia killer	USP1 inh	Coupling enz	KCNH2 3.1 block
Cc1cccc(CNC(=O)c2cnc3sc(N4CCCCCC4)nn3c2=O)c1	nt	nt	-22.2%	nt	nt
CCN(Cc1ccccc1)Cc1ccc(OCc2ccccc2)c(OC)c1	-43.8	30.7	-1.5%	-1.0	13.9
COc1cc(C2C(C(=O)N3CCOCC3)=C(C)NC3=C2C(=O)CCC3)ccc1OC(C)=O (configuration not stated)	10.3	-13.5	-16.8%	-32.5*	12.8
CC(C)COc1ccc(C(=O)N2CCCCC2CCN2CCOCC2)cc1 (configuration not stated)	nt	nt	-18.9%	nt	nt
CC(=O)Nc1ccc(S(=O)(=O)N2CCN(c3nc(NC4CCCC4)c4ccccc4n3)CC2)cc1	-89.7*	-10.5	-7.7%	-3.6	-86.0*
NCCCC[C@H](NC(=O)[C@H](CCCN=C(N)N)NC(=O)[C@H](CO)NC(=O)[C@H](CCCN=C(N)N)NC(=O)[C@@H](N)Cc1ccc(O)cc1)C(=O)N[C@@H](Cc1ccc(O)cc1)C(=O)N[C@@H](CO)C(=O)N[C@@H](CO)C(=O)N[C@@H](Cc1c[nH]c2ccccc12)C(=O)N[C@@H](Cc1ccc(O)cc1)C(=O)O	nt	nt	nt	-3.0	nt
CN(C)Cc1c(C(=O)N/N=C/c2ccc(-c3ccccc3)cc2)nnn1-c1nonc1N	-46.1	-1.8	-4.0%	-1.6	-93.1*
COc1cc(C2c3c(oc4ccccc4c3=O)C(=O)N2Cc2ccccc2Cl)ccc1O (configuration not stated)	nt	nt	4.0%	nt	nt
COCCCNC(=O)CCCCn1c(=O)c2ccccc2n(CC(=O)Nc2ccc(C)cc2C)c1=O	nt	nt	-3.8%	nt	nt
O=c1oc2ccccc2c(N2CCN(c3ccccc3F)CC2)c1CN1CCCC1	nt	nt	6.8%	nt	nt
Cc1ccc2sc(N(Cc3cccnc3)C(=O)CCOc3ccccc3)nc2c1C	nt	nt	-1.8%	nt	nt
CC(C)(C)OC(=O)N1CCC(c2c(C(=O)NCCN3CCc4ccccc4C3)cnn2-c2ccc(F)cc2)CC1	nt	nt	-25.0%	nt	nt
O=C(CN1CCN(Cc2ccc(Cl)cc2)C1=O)NCCCN1CCN(c2ccc(F)cc2)CC1	-115.6*	-2.2	0.9%	1.9	-96.8*
CCN(C(=O)CN1C(=O)c2ccccc2Sc2ccc(C(=O)OC)cc21)c1cccc(C)c1	nt	nt	-17.1%	nt	nt
COc1ccccc1/C=c1\sc2nc(-c3ccco3)nn2c1=O	16.9	-10.2	-12.1%	4.5	-23.0
N=C1/C(=C/c2cccn2Cc2ccc(F)cc2)C(=O)N=C2SC=CN12	-5.8	-2.2	-20.1%	-1.9	-1.0
O/C=c1\ccc2cccc3nc(C(F)(F)F)nc1c23	-2.3	7.4	22.4µM*	-13.0	9.1
COc1ccc(NC(=O)CN2CCC(C(=O)c3ccc(F)cc3)CC2)c(OC)c1	18.7	4.6	-26.3%	1.3	16.1
O=C(Nc1ncccn1)c1cc([N+](=O)[O-])cc([N+](=O)[O-])c1	1.3	-25.8	-13.2%	0.2	-17.2
COc1ccc(C(=O)/C=C/Nc2ccc([N+](=O)[O-])cc2)cc1	-23.3	2.6	-2.9%	1.3	-3.5
O=C(O)c1ccc(C[n+]2c(-c3ccccc3)csc2Nc2ccccc2)cc1	-3.8	-15.8	-15.4%	11.0	-2.2
NC(=O)NN=C1c2cc(S(=O)(=O)N3CCOCC3)ccc2-c2ccc(S(=O)(=O)N3CCOCC3)cc21	nt	-11.5	nt	nt	nt
CC(C)COc1ccc(C(=O)N(Cc2ccc(N(C)C)cc2)Cc2ccco2)cc1	nt	nt	-8.1%	nt	nt
O=C1c2ccccc2CCC12OC2c1ccc([N+](=O)[O-])cc1 (configuration not stated)	20.1	nt	-17.7%	nt	-2.6
CS(=O)(=O)c1ccc2nc(NC(=O)c3ccc(Cn4cc(Br)cn4)o3)sc2c1	-5.7	-24.1	-11.2%	nt	-94.8*
SMILES	KCNH2 WT inh	Giardia killer	USP1 inh	Coupling enz	KCNH2 3.1 block
O=[N+]([O-])c1ccc(-c2ccn[nH]2)o1	-17.4	-85.5*	-9.5%	0.1	6.6
O=C(CN1CCCCC1)Nc1ccc(S(=O)(=O)N2CCCCCC2)cc1	55.1	-7.2	-14.6%	0.1	-83.1*
CC1(C)C2CCC1(CS(=O)(=O)N1CCC(C(N)=O)CC1)C(=O)C2 (configuration not stated)	-3.8	8.5	-21.7%	nt	7.5
Cc1ccccc1OCCn1cc(/C=C(\C#N)C(=O)NCc2ccco2)c2ccccc21	-14.6	0.9	-12.4%	-1.6	-77.2*
CSC1=NC2(CC(c3ccccc3)Oc3cc(O)ccc32)CC(C)(C)N1 (configuration not stated)	?	-12.9	-18.5%	0.2	-93.7*
CCc1ccc(CN2CCC(n3nccc3NC(=O)c3cccc(F)c3)CC2)cc1	-110.2*	-2.0	-16.0%	nt	-100.5*
COC(=O)[C@@]1(C)[C@H]2C(=O)N(Cc3ccccc3)C(=O)[C@H]2[C@H]2CN=C(SCC(=O)c3ccccc3)N21	-3.1	-12.8	-27.2%	nt	-79.6*
CC1(C)CCC2=C(O1)c1ccccc1C(=O)C2=O	nt	nt	nt	-55.5*	nt
CC(=O)c1ccc(NC(=O)CC2Nc3cccc4cccc(c34)NC2=O)cc1 (configuration not stated)	-14.5	4.2	-23.0%	-30.6*	3.7
CCOc1cc(C(=O)Nc2cc(C)ccn2)cc(OCC)c1OCC	0.3	5.7	-12.8%	-0.1	-13.9
O=C(NCCN1CCN(c2ccccc2)CC1)c1cccn2c(=O)c3ccccc3nc12	-27.5	-1.0	-7.9%	-0.7	-38.1
COc1cc(NS(=O)(=O)c2c(C)oc3c(F)c(F)c(F)c(F)c23)cc(OC)c1OC	-78.2*	5.9	-21.5%	nt	-9.2
Cn1ccc2cc(S(=O)(=O)N3CCN(C(=O)Nc4ccccc4F)CC3)ccc21	nt	nt	-23.1%	nt	nt
CCN1CCN(C(=O)Nc2cccc(C(F)(F)F)c2)CC1	4.9	14.6	-9.8%	-1.0	-79.3*
COc1ccc(OC)c(S(=O)(=O)Nc2ccccc2SC)c1	11.2	5.9	-19.0%	0.3	-88.3*
COc1ccc(S(=O)(=O)Nc2cc(Sc3ncn[nH]3)c(O)c3ccccc23)cc1	nt	6.4	nt	-57.8*	nt
COC(=O)CCC(=O)OC1(C)C(=O)C2=CN(CCN3CCOCC3)C(c3ccc(OC)cc3)=CC2=C(Br)C1=O (configuration not stated)	nt	nt	nt	-37.2*!	nt
COc1ccc(C=C2C(=O)OC(C)(C)OC2=O)cc1OC	0.6	3.5	-14.7%	0.6	6.5
CC1CCN(C(=O)CCCC(=O)N2CCC(C)CC2)CC1	-70.8*	4.3	?	nt	19.6
CCC(C)c1ccc(NC(=S)NCc2cccnc2)cc1 (configuration not stated)	1.2	-0.7	-10.0%	4.0	-93.7*
CC1(OC(=O)CCc2ccccc2)C(=O)C=C2C=C(c3ccc(C#N)cc3)N(CC3CC3)C=C2C1=O (configuration not stated)	14.7	0.9	?	-12.7	4.6
COc1ccc2c3n([n+]([O-])c2c1)CCN=C3c1ccc(Cl)cc1	-21.3	?	-13.9%	nt	10.3
COCCNC(=S)Nc1ccc(Cl)c(Cl)c1	10.5	-12.0	-19.6%	-0.1	0.6
CC(=O)N1CCN(c2ccc(NC(=O)c3ccc(Br)o3)cc2Cl)CC1	-2.1	2.1	-21.5%	-15.1	-14.9
COc1ccc(C2=Nn3c(nnc3-c3cc(OC)ccc3OC)SC2)cc1	nt	nt	nt	0.0	nt
COC(=O)c1ccc(C2c3[nH]c4ccccc4c3C[C@H]3C(=O)N(C4CCN(Cc5ccccc5)CC4)CC(=O)N23)cc1 (some centres not stated)	-42.0	-17.6	-4.6%	-6.2	-79.9*
